These sequences were tested against RANGAP1 (assay: pooled miR-30 sensor sort-seq; sequence = guide strand). Conditions: shRNA.
Note: reference of the scale not given here.

| Sequence | sensor-assay potency score (higher = more potent) |
| --- | --- |
| TTCACTCTTGAGCAGACCCATG | -1.41 |
| TTAGGGTCCAGAATCTTCCGTG | 0.289 |
| TCACATCTTTAGCATCTTCTGC | -0.932 |
| TTGACCTTGTCTTCACTCTTGA | 0.405 |
| TAGGAAGGCAGAGACCACCTTC | 0.359 |
| AATCTCTTTAATCACATCTTTA | -1.26 |
| TTGAACACAGATGACACCTTTA | -0.0745 |
| TAATCACATCTTTAGCATCTTC | -0.22 |

These sequences were tested against RASGEF1A in the same assay as above. Conditions: shRNA.

| Sequence | sensor-assay potency score (higher = more potent) |
| --- | --- |
| AAACTTGGCTGTCTTGACCTTG | -0.781 |
| TTTTTCCATGTGGTTCTCGGGA | -0.794 |
| AAGGTGAAGATGTACGTCCTAT | 0.212 |
| TGAATCTTCTTGTCCTTCTCGA | 0.828 |
| TGTTTCTTCTTCACCACCCGGC | 0.377 |
| TGAAGAACTCCAACATGCGGGT | -0.41 |
| AATCTTCTTGTCCTTCTCGAAA | -1.91 |
| TTGCAGAAGTTGCTGGACGGGT | -0.613 |
| TTCTTGTCCTTCTCGAAAGGAC | -0.791 |
| TAGGTCTTGGTCAGGTCCCCTC | -1 |
| ATGAAGAACTCCAACATGCGGG | -0.48 |
| TTCAGGAGCTGCACGATCTTGG | -0.661 |

The sequences below were run against RASGEF1C in the same assay as above. Conditions: shRNA.

| Sequence | sensor-assay potency score (higher = more potent) |
| --- | --- |
| ATGACAATCTTCTCTCGGCTGC | -0.296 |
| TTTCTCGGGGTAGTAGTCGGCT | -0.879 |
| TTTCACATAAGCCTCCAGGTTG | -0.649 |
| TTCCACGTGGGTCAGCTGCTGG | -1.01 |
| TGTAGTTGCAGAAATTCCCCGT | 0.202 |
| TCTCACTTTCGTAAGAAGCCAA | -0.537 |
| ATGAAGAACTCAATCACCTGGG | 0.211 |
| TTTTTCTGTTTGGTTCTCTGGG | 0.0788 |
| TGAACCATTTCACATAAGCCTC | -1.38 |
| TTTTCTGTTTGGTTCTCTGGGC | -0.505 |
| TAGCACAGCCTGTTGAACCATT | -1.09 |
| TTAGAGCTTTCCATCTTTCTTT | -0.12 |

The sequences below were run against RASGRP2 in the same assay as above. Conditions: shRNA.

| Sequence | sensor-assay potency score (higher = more potent) |
| --- | --- |
| TTCAAGTCAAACTCCGCTGGGA | 0.724 |
| TTCTTGGTCTAGCAGAGCCTTC | -1.75 |
| TAGTCCTGAAACAGGATCTTGC | -0.808 |
| TTGTTGGTAGATGTGGAGCAGC | -1.12 |
| TCTATGTCGATTAGGCTGCTGT | -0.615 |
| TAGCAGAGCCTTCAGCTCCTTG | -0.951 |
| TTAGGCTGCTGTGCCGTCGGTT | -0.65 |
| TTGGTAGATGTGGAGCAGCTTG | -1.27 |
